Results filed as inconclusive are left out. Entries that show only a call come without a potency. Calls of active or inactive are those of the source. Unless noted, calls come from the whole dose curve.
What was measured:
[1] = Nuclear factor erythroid 2-related factor 2/antioxidant responsive element (Nrf2/ARE) small molecule agonists: qHTS cell viability counter screen in human keratinocytes (AID 1919968; active = well fitted curve in the direction sought with a large enough effect in the repeat runs; an effect the other way counts as inactive or inconclusive; note: nearly all actives have a fitted effect of over 55% in size)
Summary of the method: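 In human HaCaT keratinocytes stably expressing an ARE-driven luciferase, compound exposure lasted 23 h at 37 C under 5% CO2. Viable cells are quantified with a protease-based fluorogenic reagent (CellTiter-Fluor) read 1 h after addition.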

[2] = Nuclear factor erythroid 2-related factor 2/antioxidant responsive element (Nrf2/ARE) small molecule agonists: luciferase reporter gene qHTS assay in human keratinocytes (AID 1919969); note: nearly all actives have a fitted effect of over 35% in size; note: potency is the fitted concentration of half-maximal effect
[3] = biological target: Gonadotropin-releasing hormone receptor (Homo sapiens) (UniProt P30968); assay: Human gonadotropin-releasing hormone receptor (GnRHR) small molecule agonists, calcium flux assay in GnRHR-HEK293 cells (AID 1920063); note: nearly all actives have a fitted effect of over 35% in size
Summary of the method: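 Intracellular calcium rise is the read-out: engineered human GnRHR HEK293 cells, dye-loaded, are exposed to DMSO-dissolved compounds and fluorescence at Ex/Em 480/540 is tracked for 3 min.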

[4] = biological target: KiSS-1 receptor (Homo sapiens) (UniProt Q969F8); assay: Human kisspeptin (KISS1R) small molecule agonists, calcium flux assay in KISS1R-HEK293 cells (AID 1920064; active = well fitted curve in the direction sought with a large enough effect in the repeat runs; an effect the other way counts as inactive or inconclusive)
Summary of the method: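 Concentration-response testing used 15 concentrations in triplicate on human KISS1R-expressing HEK293 cells. Calcium-dependent fluorescence (Ex/Em 480/540) was followed kinetically for 3 min after compound transfer.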

[5] = G protein-coupled receptor (GPCR) small molecule agonists, calcium flux assay: HEK293 wild type cell line counter screen (AID 1920065)
Summary of the method: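 Fluorescence intensity signals activation. After overnight (18 h) culture and a 1 h calcium dye load at 37 C, compounds are added by pin tool and the plate read at 480/540 nm for 3 min in 1 s steps.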

[6] = p53 small molecule agonists, cell-based qHTS assay with human liver microsomes: qHTS cell viability counter screen (AID 1963579); note: nearly all actives have a fitted effect of over 45% in size
Summary of the method: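 p53RE-bla cells (4,000/well) were pre-incubated 5 h at 37 C, then given compounds in DMSO plus human liver microsomes (0.5 mg/mL final) and NADPH (0.5 mg/mL final) for 16 h at 37 C. Viability was read by CellTiter-Glo luminescence.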

[7] = p53 small molecule agonists, cell-based qHTS assay with rat liver microsomes: qHTS cell viability counter screen (AID 1963580); note: nearly all actives have a fitted effect of over 45% in size
Summary of the method: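 Counter screen for cytotoxicity under metabolic activation: rat liver microsomes and NADPH, 0.5 mg/mL final each, added with compounds to p53RE-bla HCT-116 cells; 16 h at 37 C, then ATP luminescence read.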

[8] = p53 small molecule agonists, cell-based qHTS assay: qHTS cell viability counter screen (AID 1963581); note: nearly all actives have a fitted effect of over 45% in size
Summary of the method: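 Luminescence from CellTiter-Glo, reflecting ATP content, serves as the cytotoxicity measure; it is taken after the 2 h reporter substrate step in HCT-116 p53RE-bla cells dosed for 16 h at 37 C.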

[9] = biological target: 5-hydroxytryptamine receptor 2A (Homo sapiens) (UniProt P28223); assay: 5-hydroxytryptamine receptor 2A (HTR2A) small molecule agonists, cell-based qHTS assay (AID 1963587); note: nearly all actives have a fitted effect of over 30% in size
Summary of the method: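 HTR2A-CHO cells, plated 18 h at 37 C/5% CO2, dye-loaded 1 h at 37 C; compounds in DMSO added by pin tool (agonist mode). Intracellular calcium flux read as kinetic fluorescence on FDSS over 2 min at 1 s intervals.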

[10] = biological target: Muscarinic acetylcholine receptor M1 (Homo sapiens) (UniProt P11229); assay: Cholinergic receptor muscarinic 1 (CHRM1) small molecule antagonists, cell-based qHTS assay (AID 1963588); note: nearly all actives have a fitted effect of over 40% in size
Summary of the method: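 Compounds were tested at 15 concentrations in three independent runs. Dye-loaded CHRM1-CHO cells were exposed 5 min at room temperature before stimulation by acetylcholine added at 50nM. Intracellular calcium was read kinetically on FDSS for 3 min.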

[11] = biological target: Muscarinic acetylcholine receptor M1 (Homo sapiens) (UniProt P11229); assay: Cholinergic receptor muscarinic 1 (CHRM1) small molecule agonists, cell-based qHTS assay (AID 1963589); note: nearly all actives have a fitted effect of over 35% in size
Summary of the method: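 Fluorescent calcium dye reports M1 activation in stably transfected CHO cells. Compounds, 15 concentrations, added after 1 h dye loading at 37 C; kinetic reading at 1 sec intervals.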

[12] = cAMP Responsive Elements (CRE) small molecule agonists, cell-based qHTS assay (AID 1963590)
Summary of the method: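 Compound exposure lasted 3 h at 37 C/5% CO2 in CRE-bla HEK 293T cells grown in assay medium with 10% dialyzed FBS and 25 mM HEPES. Reporter signal came from LiveBLAzer B/G FRET substrate, 2 h, room temperature.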

[13] = cAMP Responsive Elements (CRE) small molecule antagonists, cell-based qHTS assay (AID 1963591; active = well fitted inhibition curve with a large enough effect in the signal ratio in the repeat runs, not every such curve was filed as active; the % refers to the signal ratio)
Summary of the method: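 Stimulation used NKH477 at a final 0.25 uM for 3 h in compound-treated CRE-bla HEK293T cells, seeded 18 h beforehand. Reporter activity was measured with LiveBLAzer B/G FRET substrate after 2 h at room temperature.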

[14] = biological target: Beta-2 adrenergic receptor (Homo sapiens) (UniProt P07550); assay: Adrenergic beta2 receptor (ADRB2) small molecule antagonists, cell-based qHTS assay (AID 1963592); note: series mostly up to about 92 µM; nearly all actives have a fitted effect of over 50% in size
Summary of the method: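 Assay format: CHO-ADRB2 cells, 18-20hr seeding at 37C/5% CO2, then compound plus 1nM isoproterenol agonist mix for 0.5hr RT. Homogeneous time-resolved fluorescence cAMP detection after 1hr, expressed as 665/615 nm ratio.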

[15] = biological target: D(2) dopamine receptor (Homo sapiens) (UniProt P14416); assay: Dopamine D2 receptor (DRD2) small molecule agonists, cell-based qHTS assay (AID 1963594); note: nearly all actives have a fitted effect of over 35% in size
Summary of the method: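 HEK293 cells stably expressing DRD2 were cultured 24 h at 37 C, then given Ro20-1724 (0.1 mM final) and compounds for 10 min at room temperature. NKH477 (200nM) was then added for 30 min. cAMP was read by HTRF.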

[16] = biological target: D(2) dopamine receptor (Homo sapiens) (UniProt P14416); assay: Dopamine D2 receptor (DRD2) small molecule antagonists, cell-based qHTS assay (AID 1963595; active = well fitted inhibition curve with a large enough effect in the signal ratio in the repeat runs, with a control signal flat; the % refers to the signal ratio; note: potency is the fitted concentration of half-maximal effect)
Summary of the method: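 Human DRD2 antagonist qHTS measuring cAMP by HTRF. The cells are exposed to compound for 10 min, then to NKH477 (200 nM) and quinpirole (12 nM) for 30 min at RT, with Ro20-1724 (0.1 mM) present throughout.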

[17] = biological target: Beta-2 adrenergic receptor (Homo sapiens) (UniProt P07550); assay: Adrenergic beta2 receptor (ADRB2) small molecule agonists, cell-based qHTS assay (AID 1963593);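 note: CHO cells stably overexpressing human ADRB2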
Summary of the method: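 CHO cells stably over-expressing ADRB2 were plated overnight at 37C, then dosed with compounds plus a stimulation mix containing 100uM IBMX and 25uM Ro-20-1724 for 0.5hr at room temperature. cAMP was measured by HTRF competition, 1hr.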

Muscarinic acetylcholine receptor M1 (Homo sapiens), sequence (P11229 whole entry, looked up): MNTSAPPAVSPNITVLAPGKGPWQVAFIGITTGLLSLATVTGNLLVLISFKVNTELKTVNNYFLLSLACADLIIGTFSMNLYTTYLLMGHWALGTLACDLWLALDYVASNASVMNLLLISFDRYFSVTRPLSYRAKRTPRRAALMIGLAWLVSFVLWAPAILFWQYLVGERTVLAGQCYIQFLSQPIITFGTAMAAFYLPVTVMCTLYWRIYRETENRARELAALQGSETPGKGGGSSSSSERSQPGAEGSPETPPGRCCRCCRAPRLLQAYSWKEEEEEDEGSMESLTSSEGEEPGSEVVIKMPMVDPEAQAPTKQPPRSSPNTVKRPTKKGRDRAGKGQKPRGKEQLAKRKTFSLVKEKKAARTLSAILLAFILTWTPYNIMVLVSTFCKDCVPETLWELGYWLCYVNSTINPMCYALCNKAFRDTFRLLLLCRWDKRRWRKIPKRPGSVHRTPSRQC
5-hydroxytryptamine receptor 2A (Homo sapiens), sequence (P28223 whole entry, looked up): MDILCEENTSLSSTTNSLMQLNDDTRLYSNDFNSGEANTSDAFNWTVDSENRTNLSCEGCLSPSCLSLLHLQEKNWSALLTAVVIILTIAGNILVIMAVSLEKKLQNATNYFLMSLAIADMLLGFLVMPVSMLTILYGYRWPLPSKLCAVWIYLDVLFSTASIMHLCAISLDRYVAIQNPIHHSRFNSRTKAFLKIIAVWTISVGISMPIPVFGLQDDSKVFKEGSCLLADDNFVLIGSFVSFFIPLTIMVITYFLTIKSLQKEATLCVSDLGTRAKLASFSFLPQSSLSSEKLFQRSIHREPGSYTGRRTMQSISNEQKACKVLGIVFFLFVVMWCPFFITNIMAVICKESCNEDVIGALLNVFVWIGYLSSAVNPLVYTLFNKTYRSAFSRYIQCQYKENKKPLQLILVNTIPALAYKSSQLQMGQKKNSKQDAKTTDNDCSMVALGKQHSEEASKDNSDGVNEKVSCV
Gonadotropin-releasing hormone receptor (Homo sapiens), sequence (P30968 whole entry, looked up): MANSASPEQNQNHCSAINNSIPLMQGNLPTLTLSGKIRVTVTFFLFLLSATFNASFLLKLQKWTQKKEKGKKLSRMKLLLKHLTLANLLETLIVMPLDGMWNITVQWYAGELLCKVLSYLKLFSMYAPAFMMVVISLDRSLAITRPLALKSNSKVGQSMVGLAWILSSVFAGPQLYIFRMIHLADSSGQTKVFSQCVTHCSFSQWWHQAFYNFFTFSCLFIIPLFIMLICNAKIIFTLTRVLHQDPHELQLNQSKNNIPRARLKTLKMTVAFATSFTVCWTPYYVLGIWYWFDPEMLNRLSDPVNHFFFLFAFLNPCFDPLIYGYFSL
KiSS-1 receptor (Homo sapiens), sequence (Q969F8 whole entry, looked up): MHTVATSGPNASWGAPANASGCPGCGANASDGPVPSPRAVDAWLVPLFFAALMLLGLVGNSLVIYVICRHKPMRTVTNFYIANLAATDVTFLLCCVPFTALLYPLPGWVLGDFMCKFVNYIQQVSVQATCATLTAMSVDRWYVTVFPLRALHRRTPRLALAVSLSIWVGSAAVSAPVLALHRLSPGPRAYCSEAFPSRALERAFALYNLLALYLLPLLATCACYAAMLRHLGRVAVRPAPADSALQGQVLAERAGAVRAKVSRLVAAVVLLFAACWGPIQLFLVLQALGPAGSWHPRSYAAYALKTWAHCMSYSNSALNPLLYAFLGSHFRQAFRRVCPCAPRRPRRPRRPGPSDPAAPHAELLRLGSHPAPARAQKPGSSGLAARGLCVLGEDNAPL
Beta-2 adrenergic receptor (Homo sapiens), sequence (P07550 whole entry, looked up): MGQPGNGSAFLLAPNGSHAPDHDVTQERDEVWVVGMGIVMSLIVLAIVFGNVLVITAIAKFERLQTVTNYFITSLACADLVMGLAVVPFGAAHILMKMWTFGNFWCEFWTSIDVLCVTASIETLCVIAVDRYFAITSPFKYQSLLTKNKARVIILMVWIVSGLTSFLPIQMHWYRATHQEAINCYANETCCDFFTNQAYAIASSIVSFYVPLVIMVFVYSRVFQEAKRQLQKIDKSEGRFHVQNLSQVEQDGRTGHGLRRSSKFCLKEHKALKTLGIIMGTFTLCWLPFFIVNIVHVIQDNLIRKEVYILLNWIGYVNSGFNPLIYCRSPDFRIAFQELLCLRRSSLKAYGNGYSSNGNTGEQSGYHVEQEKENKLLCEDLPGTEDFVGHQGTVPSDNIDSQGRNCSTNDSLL
D(2) dopamine receptor (Homo sapiens), sequence (P14416 whole entry, looked up): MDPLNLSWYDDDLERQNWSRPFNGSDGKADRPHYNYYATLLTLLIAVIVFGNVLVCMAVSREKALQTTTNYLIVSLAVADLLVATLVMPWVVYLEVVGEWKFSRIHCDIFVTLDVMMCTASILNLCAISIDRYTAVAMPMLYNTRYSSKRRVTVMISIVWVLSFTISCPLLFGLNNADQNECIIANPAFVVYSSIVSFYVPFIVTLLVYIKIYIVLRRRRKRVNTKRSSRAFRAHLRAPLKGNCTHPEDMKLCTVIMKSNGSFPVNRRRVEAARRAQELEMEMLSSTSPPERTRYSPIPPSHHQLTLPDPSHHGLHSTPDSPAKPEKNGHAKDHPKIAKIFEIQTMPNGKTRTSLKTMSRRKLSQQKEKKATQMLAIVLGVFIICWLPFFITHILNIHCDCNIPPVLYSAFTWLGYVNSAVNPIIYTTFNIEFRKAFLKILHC

Row | SMILES | Potency [1] | Potency [2] | Potency [3] | Potency [4] | Potency [5] | Potency [6] | Potency [7] | Potency [8] | Potency [9] | Potency [10] | Potency [11] | Potency [12] | Potency [13] | Potency [14] | Potency [15] | Potency [16] | Potency [17]
1 | Cc1ccc(S(=O)(=O)NC(=O)NC2CCCCC2)cc1 | inactive | inactive | inactive | inactive | inactive | inactive | inactive | inactive | inactive | inactive | inactive | inactive | inactive | inactive | inactive | inactive | 
2 | OCCc1ccncc1 | inactive | inactive | inactive | inactive | inactive | inactive | inactive | inactive |  | inactive | inactive | inactive | inactive | inactive | inactive | inactive | inactive
3 | N=C(N)S(=O)O | inactive | inactive | inactive | inactive | inactive | inactive | inactive | inactive | inactive | inactive | inactive | inactive | inactive | inactive | inactive | inactive | 
4 | C=C(C)c1cccc(C(=C)C)c1 | inactive | inactive | inactive | inactive | inactive | inactive | inactive | inactive | inactive | inactive | inactive | inactive |  | inactive | inactive | inactive | 
5 | C[C@H]1[C@@H](c2ccccc2)NC(=O)N1C | inactive | inactive | inactive | inactive | inactive | inactive | inactive | inactive | inactive | inactive | inactive | inactive | inactive | inactive | inactive | inactive | 
6 | CCC(C)(CCC(C)C)C(=O)O (configuration not stated) | inactive | inactive | inactive | inactive | inactive | inactive | inactive | inactive | inactive | inactive | inactive | inactive | inactive | inactive | inactive | inactive | 
7 | CCCC1CCOC(C)S1 (configuration not stated) | inactive | inactive | inactive | inactive | inactive | inactive | inactive | inactive | inactive | inactive | inactive |  | inactive |  | inactive |  | inactive
8 | CCC(C)OC(C)CC (configuration not stated) | inactive | inactive | inactive | inactive | inactive | inactive | inactive | inactive | inactive | inactive |  | inactive | inactive | inactive | inactive |  | inactive
9 | Cn1c(NCCN(CCO)CCCc2ccc([N+](=O)[O-])cc2)cc(=O)n(C)c1=O | inactive | inactive | inactive | inactive | inactive | inactive | inactive | inactive |  | inactive | inactive | inactive | inactive |  | inactive | inactive | inactive
10 | Cc1onc(-c2ccccc2Cl)c1C(=O)N[C@@H]1C(=O)N2[C@@H]1SC(C)(C)[C@@H]2C(=O)O | inactive | inactive | inactive | inactive | inactive | inactive | inactive | inactive |  |  |  | inactive | inactive | inactive | inactive | inactive | inactive
11 | CC(C)OC(=O)c1ccccc1C(=O)OC(C)C | inactive | inactive | inactive | inactive | inactive | inactive | inactive | inactive | inactive | inactive | inactive | inactive | inactive | inactive | inactive | inactive | 
12 | CN1CCC(=C2c3ccccc3CCc3cccnc32)CC1 | inactive | inactive | inactive | inactive | inactive | inactive | inactive | inactive | inactive |  | inactive | inactive | inactive | inactive | inactive | 29.8 µM (active) | 
13 | CN(C)c1ccncc1 | inactive | inactive | inactive | inactive | inactive | inactive | inactive | inactive | inactive | inactive | inactive | inactive | inactive | inactive | inactive | inactive | 
14 | CCC1Nc2cc(Cl)c(S(N)(=O)=O)cc2S(=O)(=O)N1 (configuration not stated) | inactive | inactive | inactive | inactive | inactive | inactive | inactive | inactive | inactive | inactive | inactive | inactive | inactive |  | inactive | inactive | inactive
15 | CN1C(CSCC(F)(F)F)Nc2cc(Cl)c(S(N)(=O)=O)cc2S1(=O)=O (configuration not stated) | inactive | inactive | inactive | inactive | inactive | inactive | inactive | inactive | inactive | inactive |  | inactive | inactive | inactive | inactive | inactive | inactive
16 | C=CCOCC(O)CS(=O)(=O)O (configuration not stated) | inactive | 0.196 µM (active) | inactive | inactive | inactive | inactive | inactive | inactive | inactive | inactive |  | inactive | inactive | inactive | inactive | inactive | 
17 | COC(=O)C1=C(C)NC(C)=C(C(=O)OC(C)C)C1c1cccc2nonc12 (configuration not stated) | inactive | inactive | inactive | inactive | inactive | inactive | inactive | inactive | inactive | inactive |  | inactive | inactive |  | inactive | inactive | 
18 | CN(C)CCCO[C@@H]1[C@H]2OC(C)(C)O[C@H]2O[C@@H]1C(O)CO (some centres not stated) | inactive | inactive | inactive | inactive | inactive | inactive | inactive | inactive | inactive | inactive | inactive | inactive |  | inactive | inactive | inactive | inactive
